# High-throughput results as filed in PubChem.
# HCMV inh: human cytomegalovirus inhibition; HFF cells, HCMV-luciferase reporter, 72 h; active compounds read low; 410,000 compounds, 4.5% hits; activity change, negative = inhibition, % at 57.5 µM; in the data active = activity change below about -60%; inconclusive = no clear call, values can overlap the other calls; inactive = above about -39%
#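 Cell-based, HFFs, 1000 cells/well, 16 h 37C; cpds in DMSO + HCMV-luc, MOI 1 PFU/cell; 72 h 37C; OneGlo luminescence after 5 min RT; norm. to buffer vs Salinomycin 10uM.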
# Pf growth 96h: P. falciparum growth inhibition at 96 hour, primary screen for plastid delayed-death inhibitors | P. falciparum luciferase reporter growth, 96 h | Potency, µM (titrated, usually from 28.7 µM), most hits filed as inhibitors | 320,000 compounds, 6.9% hits | AID 504834
#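 Parasite growth measured via integrated firefly luciferase reporter in P. falciparum. Infected erythrocytes at 2% hematocrit, 0.05% parasitemia final were treated 96 hours at 37 C under 5% CO2, and luminescence was read.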
# FBPA Giardia inh: blocks Giardia fructose-bisphosphate aldolase activity | 290,000 compounds, 0.71% hits | purified Giardia FBPA | AID 2451 | A8B2U2 | Potency, µM (top dose mostly 59.6 µM), usual class: inhibitors; also: nearly all actives have a fitted effect of over 55% in size
# Target sequence (A8B2U2 whole entry, looked up): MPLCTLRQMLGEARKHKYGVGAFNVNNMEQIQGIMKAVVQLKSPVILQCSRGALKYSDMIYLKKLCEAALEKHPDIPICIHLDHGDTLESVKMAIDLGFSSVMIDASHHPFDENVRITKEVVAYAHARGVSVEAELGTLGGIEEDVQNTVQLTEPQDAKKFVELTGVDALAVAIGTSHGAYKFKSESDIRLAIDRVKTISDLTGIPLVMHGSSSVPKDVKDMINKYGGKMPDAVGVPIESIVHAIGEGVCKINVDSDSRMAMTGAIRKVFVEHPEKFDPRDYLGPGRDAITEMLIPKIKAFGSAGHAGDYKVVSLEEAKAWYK
#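 40 nM FBPA preincubated 10 min at RT with compound (up to 57.5 uM final), then substrate plus GAPDH/TPI/NAD/arsenate coupling and diaphorase/resazurin added. Fluorescence read after 20 min at RT, 525/598 nm.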
# Pf growth 48h: inhibits P. falciparum growth in the first generation, 48 h. 310,000 compounds, 5.9% hits. P. falciparum luciferase growth in erythrocytes, 48 h. Potency, µM (titrated, usually from 28.7 µM), usual class: inhibitors. AID 504832
#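 Parasite viability was followed by luminescence of a genomically integrated firefly luciferase. Cultures held 0.1% parasitemia at 2% hematocrit (final), incubated under 5% CO2 at 37 C.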
# Sm TGR block: inhibitors of Schistosoma mansoni thioredoxin glutathione reductase. Q962Y6. purified TGR, DTNB reduction, TNB absorbance 405 nm. Potency, µM (series often up to 114 µM), hits mostly inhibitors. 360,000 compounds, 3% hits. AID 485364; also: nearly all actives have a fitted effect of over 60% in size
#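 First, TGR (20 nM dispensed) and NADPH were mixed with compound. Second, a 15 min room-temperature incubation followed. Third, further NADPH and then DTNB were added to start the reaction. Finally, TNB absorbance was monitored kinetically.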
# A number is an active result; 0 = inactive; ? = inconclusive; - = not tested or not shown; [ ] = another dose, or the depositor's remark. Rows were chosen to be rich in hits. Some 14% of all compounds tested hit in one or more screens of this group. Unless noted, calls follow the shape of the dose curve; as a rule, active = well fitted curve in the direction sought with a large enough effect; inconclusive = small, poorly fitted or top-dose-only effect, or another doubt; inactive = no such curve, though single readings can be large; an effect the other way counts as inactive or inconclusive.
SMILES,HCMV inh,Pf growth 96h,FBPA Giardia inh,Pf growth 48h,Sm TGR block
Cn1nnnc1Sc1c(Cl)cccc1[N+](=O)[O-],-91,?,0,0,0
Cc1[nH]c2ccccc2c1C(c1ccccn1)c1c(C)[nH]c2ccccc12,0,-,?,9.3µM,5.6µM
Cc1ccc(C2C(C(=O)c3sc(C)nc3C)=C(O)C(=O)N2CCN(C)C)o1 (centres undefined),0,5.9µM,0,0,45µM
Cc1ccc(CCC(=O)NCc2ccccc2)o1,0,?,0,0,35µM
CC(=O)n1cc([C@@H]2C=C(C(=O)NCc3ccccc3)O[C@H](OCCCCO)C2)c2ccccc21,0,?,0,?,50.1µM
COc1ccc(-c2oc3ncn4nc(-c5ccccc5Cl)nc4c3c2-c2ccc(OC)cc2)cc1,0,-,-,-,0
CC(C)(C)C(=O)Cn1ncc(Br)c(Br)c1=O,-101.0,0,0,0,-
CCOC(=O)N1CCN(Cc2cc(=O)oc3ccc(Cl)cc23)CC1,0,0[5.75 µM],0,?,0
O=C(CN1CCCN(Cc2ccccc2Cl)S1(=O)=O)NCc1ccccc1,0,-,-,-,0
CN(C)CCN1CCN(C2CN(Cc3cn(Cc4ccc(Cl)cc4)nn3)S(=O)(=O)C2)CC1 (centres undefined),0,-,-,-,-
COCCn1c(=O)c(-c2cccc(C#N)c2)nc2cnc(OCc3ccccc3)nc21,-,-,0,-,-
NC(N)=NCCC[C@H](N)C(=O)NCC(=O)N[C@@H](CC(=O)O)C(=O)O,-,-,0,-,-
CCOc1ccc(CCNC(=O)CS(=O)(=O)Cc2nc(-c3ccccc3F)oc2C)cc1,-65.5,?,-,0,?
CC1CCc2sc(C(=O)N/N=C/c3ccc(O)cc3)cc2C1 (centres undefined),-63.9,0,0,0,0
Cc1ccc2cc(C3CC(c4ccco4)=NN3C(=O)CCCC(=O)O)c(Cl)nc2c1 (centres undefined),?,0,0,0,?
CCOc1ccccc1OCCCC(=O)Nc1ccc(Cl)c(S(=O)(=O)N2CCOCC2)c1,?,7.4µM,-,9.3µM,0
COc1ccccc1Nc1nc(-c2sc(NC(=O)c3cccc(Cl)c3)nc2C)cs1,-,9.3µM,0,?,0
COc1ccc(CCNC(=O)C2CCCN(c3nc(C)cc(C)n3)C2)cc1 (centres undefined),0,?,0,0,0
COc1ccccc1N(CC(=O)Nc1ccc(Cc2ccncc2)cc1)S(=O)(=O)c1ccccc1,?,?,0,8.28µM,0
CC1CCCCN1CCCNC(=O)c1ccc(N2CCCC2=O)cc1 (centres undefined),0,0,0,0,0
COc1ccc(-n2c(CN3CCC(C)CC3)nc3ccc([N+](=O)[O-])cc3c2=O)c(OC)c1,0,0,0,0,?
COc1cccc(NC(=O)CSc2nn3c(=O)c(C)nnc3s2)c1,0,9.3µM,?,?,0
CCOc1ccc(NC(=O)CN(C)S(=O)(=O)c2cccc3cccnc23)cc1,0,?,0,0,0
CCOc1ccc(Nc2ccc(S(=O)(=O)N3CCN(C)CC3)cc2[N+](=O)[O-])cc1OCC,0,?,-,11.7µM,0
N#C/C(=N\Nc1cccc(Cl)c1)C(=O)c1ccccc1,-86.7,0,0,0,0
SMILES,HCMV inh,Pf growth 96h,FBPA Giardia inh,Pf growth 48h,Sm TGR block
COc1cc(/C=C2\CCC(C3CCCC3)C2=O)ccc1OC(C)C (centres undefined),0,?,0,2.08µM,0
NC(=O)[C@H]1CC2(CC(c3cccc(NC(=O)COc4ccc(Cl)cc4)c3)=NO2)CN1C(=O)c1ccccc1C(=O)c1ccccc1 (some centres undefined),0,12µM,0,12µM,0
CSc1ccccc1C(=O)Nc1ccc(S(=O)(=O)NC2=NCCCCC2)cc1,0,?,-,?,0
N#Cc1c(-c2ccc(F)cc2)cc(-c2cccs2)nc1SCC(=O)O,0,0,0,-,0
CCOC(=O)CNC(=O)c1cc(C)oc1C,-,?,0,0,35.5µM
C=CCn1c(NC(=O)c2ccco2)nc2ccccc21,0,0,-,11.7µM,0
Cc1ccccc1C(=O)NNc1ncnc2c1cnn2-c1cccc(Cl)c1,0,-,-,-,0
NC(=S)N/N=C/c1ccc(C(F)(F)F)cc1,-88.3,0,?,0,0
CCOc1ccc(NS(=O)(=O)c2ccc(C(=O)NCC3(N(C)C)CCCCC3)cc2)cc1,0,9.3µM,-,8.3µM,0
Cc1ccc(N2CC(C(N)=O)CC2=O)cc1 (centres undefined),0,0[5.75 µM],0,0,0
CC(C)Sc1nc2c(cnn2-c2ccc(Cl)cc2)c(=O)[nH]1,0,0,0,0[0.00184 µM],0
COc1ccccc1CNC(=O)C1CCN(S(=O)(=O)c2cccc3nonc23)CC1,0,0,0,?,0
O=C1CCN(C(=O)c2cccs2)c2ccccc21,0,0,0,0,0
COc1ccccc1CN(C)C(C)C(=O)Nc1cccc(C(C)=O)c1 (centres undefined),0,0,0,?,0
CC(=O)Oc1ccc(N(C(C)=O)S(=O)(=O)c2ccc(C)c([N+](=O)[O-])c2)cc1,0,2.62µM,0,0,0
CCN(C(=O)CN(C)S(=O)(=O)c1ccc2c(c1)c(=O)n(C)c(=O)n2C)c1ccc(OC)cc1,0,-,-,-,0
CCOC(=O)C1=C(COC(=O)CNS(=O)(=O)c2ccc(C)c(C)c2)NC(=O)NC1C (centres undefined),0,-,-,-,-
CN(C)C(=O)c1ccc(-c2ccc3ncnc(N(C)Cc4ccco4)c3c2)cc1,-,-,0,-,-
CS(=O)(=O)c1ccc(-c2nccc3[nH]nc(-c4cccc(F)c4)c23)cc1,0,-,-,-,-
Cc1cccc(C)c1NC(=O)Cn1c(CN2CCCCC2)nc2ccccc2c1=O,0,0,0,14.7µM,0
COc1ccc(C)cc1-n1c(N)c(C#N)c(C#N)c1-c1ccc(OC)c(OC)c1OC,0,0,0,12µM,0
CN(c1ccccc1C(=O)Nc1ccccc1C(=O)NCc1ccco1)S(C)(=O)=O,0,0,0,?,?
CCOC(=O)/C(C)=N/Nc1nc(-c2ccc(NC(C)=O)cc2)cs1,0,10.4µM,?,?,11.2µM
CCOc1ccc(-n2cc(-c3ccccc3)c3c(NCc4ccc(F)cc4)ncnc32)cc1,0,-,-,-,79µM
O=C(NC1CCCC1)c1ccc(CS(=O)Cc2ccccc2Cl)o1 (centres undefined),0,0,-,0,31.6µM
SMILES,HCMV inh,Pf growth 96h,FBPA Giardia inh,Pf growth 48h,Sm TGR block
COc1ccc(CNC(=O)COC(=O)CO/N=C(\C)c2ccc3c(c2)OCO3)cc1,0,0,-,0,0
COc1ccc(N2CCN(S(=O)(=O)c3c(C)nc4sccn4c3=O)CC2)cc1,0,4.1µM,?,0,0
O=C(CCn1cnc(-c2ccccc2)c1-c1ccccc1)N/N=C/c1ccc(O)cc1,?,0,0,0,0
N#C/C(=C\c1cc(O)c(O)c(O)c1)C(N)=O,0,?,5µM,10µM,13µM
COCC(=O)N1CCC[C@@]2(CCN(C(=O)Nc3cccc(F)c3)C2)C1,-,-,0,-,-
COc1ccc(S(=O)(=O)NCCc2c(C)nn(C)c2Oc2ccccc2)cc1,0,?,0,?,0
CCOc1cc([N+](=O)[O-])cc(/C=N/NC(=O)c2c(-c3ccccc3)noc2C)c1O,-,13.1µM,0,0,0
Cc1cc(C)cc(NC(=S)N(CCN(C)C)Cc2cccs2)c1,0,?,0,?,0
CCCCCc1c(C)nc(N2CCc3ccccc32)[nH]c1=O,0,0,0,9.3µM,0
Cc1ccccc1C(=O)Nc1cc(C(F)(F)F)ccc1-n1cncn1,0,0,-,?,0
